Measured values from PubChem BioAssay AID1159580 (chemical genetic matrix, 2015).
Among all 5,500 compounds or so, about 2,000 (36%) were called active. Roughly 18% stayed inconclusive and do not appear here. No stated cut-off is given here; in the data, active means normalized growth mostly below about 0.91 (no sharp cut-off); inconclusive means no clear call, values can overlap the other calls; inactive means mostly above about 0.92. Some of the results follow.

Assay: chemical genetic growth profiling, strain panel (AID 1159580);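 further: tested at 20 µM; growth read once vehicle control cultures reached saturation at 30 °C; 1 = growth at the plate median or of vehicle wells; lower values mean less growth of the strain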
Conditions: S. cerevisiae deletion strains, growth OD
[1] = locus YAL013W, strain DEP1, hits give low values
[2] = locus YBR229C, strain ROT2, hits give low values
[3] = locus YDL101C, strain DUN1, hits give low values
[4] = locus YDR150W, strain NUM1, hits give low values
[5] = locus YEL061C, strain CIN8, hits give low values
[6] = locus YGR078C, strain PAC10, hits give low values
[7] = locus YHR030C, strain SLT2, hits give low values
[8] = locus YHR087W, strain rtc3, hits give low values
[9] = locus YJR043C, strain POL32, hits give low values
[10] = locus YJR075W, strain HOC1, hits give low values
[11] = locus YLR039C, strain RIC1, hits give low values
[12] = locus YLR058C, strain SHM2 (second series), hits give low values
[13] = locus YLR085C, strain ARP6, hits give low values
[14] = locus YLR262C, strain YPT6, hits give low values
[15] = locus YML094W, strain GIM5, hits give low values
[16] = locus YMR219W, strain ESC1, hits give low values
[17] = locus YMR263W, strain SAP30, hits give low values
[18] = locus YNL153C, strain GIM3, hits give low values
[19] = locus YNL298W, strain CLA4 (second series), hits give low values
[20] = locus YNL322C, strain KRE1, hits give low values
[21] = locus YNR030W, strain Alg12, hits give low values
[22] = locus YPL055C, strain LGE1, hits give low values
[23] = locus YPL241C, strain CIN2, hits give low values
[24] = locus YPR135W, strain CTF4, hits give low values

Measured: normalized growth

O=[N+]([O-])c1cc(C(F)(F)F)ccc1N1CCN(CCO)CC1
inactive: [1] 0.995 | [2] 0.987 | [3] 0.989 | [4] 1 | [5] 0.993 | [6] 0.977 | [7] 0.953 | [8] 1.03 | locus YJL187C, strain SWE1, hits give low values 1 | [9] 0.991 | [10] 0.986 | [11] 0.978 | [12] 0.982 | [13] 0.981 | [14] 0.97 | [15] 0.992 | [16] 0.997 | [17] 0.937 | [18] 0.99 | [19] 0.941 | [20] 0.982 | [21] 0.943 | locus YOL006C, strain TOP1, hits give low values 0.941 | [22] 1.03 | [23] 0.974 | [24] 0.893

O=C(c1ccccc1)C1CCN(c2ccc(C(F)(F)F)cc2[N+](=O)[O-])CC1
inactive: [1] 0.995 | [2] 1.01 | [3] 0.995 | locus YDL134C, strain PPH21, hits give low values 1.01 | [4] 1 | [5] 1 | [6] 0.982 | [7] 1.02 | [8] 0.98 | [9] 1 | [10] 0.946 | [11] 1.02 | [12] 0.997 | [13] 0.953 | [14] 1.01 | [15] 1.01 | [16] 0.996 | [17] 0.998 | locus YMR307W, strain GAS1, hits give low values 0.991 | [18] 0.991 | [19] 1.02 | [20] 1.01 | [21] 1.04 | [22] 0.999 | [23] 0.931 | [24] 0.978

CC(C)(C)C1=NN(c2nc3ccc(Cl)cc3s2)C(=O)C1
active: locus YAR019C, strain CDC15, hits give low values 0.484 | locus YBL105C, strain PKC1, hits give low values 0.0905 | locus YBR135W, strain CKS1, hits give low values 0.0897 | locus YBR136W, strain MEC1, hits give low values 0.102 | locus YBR160W, strain CDC28, hits give low values 0.111 | locus YDL017W, strain CDC7, hits give low values 0.0926 | locus YDL028C, strain MPS1, hits give low values 0.105 | [3] 0.496 | locus YDL108W, strain KIN28, hits give low values 0.516 | locus YDL132W, strain cdc53, hits give low values 0.436 | locus YDL214C, strain PRR2, hits give low values 0.104 | locus YDR052C, strain DBF4, hits give low values 0.116 | locus YDR054C, strain cdc34, hits give low values 0.225 | locus YDR477W, strain SNF1, hits give low values 0.11 | locus YER123W, strain YCK3, hits give low values 0.0976 | locus YER133W, strain GLC7, hits give low values 0.11 | locus YFL009W, strain cdc4, hits give low values 0.11 | locus YFL029C, strain CAK1, hits give low values 0.0958 | locus YFR003C, strain YPI1, hits give low values 0.0998 | locus YFR019W, strain FAB1, hits give low values 0.109 | locus YFR028C, strain CDC14, hits give low values 0.101 | locus YGR040W, strain KSS1, hits give low values 0.121 | locus YGR052W, strain FMP48, hits give low values 0.114 | locus YGR092W, strain DBF2, hits give low values 0.0994 | [7] 0.106 | locus YHR079C, strain IRE1, hits give low values 0.111 | locus YHR082C, strain KSP1, hits give low values 0.121 | locus YHR205W, strain SCH9, hits give low values 0.00427 | locus YIL147C, strain SLN1, hits give low values 0.104 | locus YJL095W, strain BCK1, hits give low values 0.104 | locus YJL128C, strain PBS2, hits give low values 0.103 | locus YJL157C, strain FAR1, hits give low values 0.101 | locus YJR016C, strain ILV3, hits give low values 0.118 | locus YJR066W, strain TOR1 (second series), hits give low values 0.0988 | locus YJR066W, strain TOR1, hits give low values 0.108 | locus YKL048C, strain ELM1, hits give low values 0.119 | locus YKL067W, strain YNK1, hits give low values 0.144 | locus YKL101W, strain HSL1, hits give low values 0.0952 | locus YKL193C, strain SDS22, hits give low values 0.093 | locus YKL203C, strain TOR2, hits give low values 0.1 | locus YLR113W, strain HOG1, hits give low values 0.14 | locus YLR133W, strain CKI1, hits give low values 0.107 | locus YLR403W, strain SFP1, hits give low values 0.00206 | locus YML070W, strain DAK1, hits give low values 0.1 | locus YMR001C, strain CDC5, hits give low values 0.15 | locus YMR205C, strain PFK2 (second series), hits give low values 0.0849 | locus YMR277W, strain FCP1, hits give low values 0.262 | locus YNL006W, strain LST8, hits give low values 0.12 | locus YNL020C, strain ARK1, hits give low values 0.107 | locus YNL161W, strain CBK1, hits give low values 0.429 | locus YNL183C, strain NPR1, hits give low values 0.105 | locus YNL207W, strain RIO2, hits give low values 0.179 | locus YNL222W, strain SSU72, hits give low values 0.504 | locus YNL307C, strain MCK1 (second series), hits give low values 0.107 | locus YOL078W, strain AVO1, hits give low values 0.0851 | locus YOL136C, strain PFK27, hits give low values 0.111 | locus YOR061W, strain CKA2, hits give low values 0.0975 | locus YOR119C, strain RIO1, hits give low values 0.114 | locus YOR231W, strain MKK1, hits give low values 0.104 | locus YOR329C, strain SCD5, hits give low values 0.299 | locus YPL031C, strain PHO85, hits give low values 0.0965 | locus YPL153C, strain RAD53, hits give low values 0.0988 | locus YPL204W, strain HRR25, hits give low values 0.11 | locus YPL209C, strain IPL1, hits give low values 0.0986 | locus YPL256C, strain CLN2, hits give low values 0.121 | locus YPR025C, strain CCL1, hits give low values 0.124 | locus YPR106W, strain ISR1, hits give low values 0.199 | locus YPR111W, strain DBF20, hits give low values 0.463 | strain NNK1, hits give low values 0.106 | strain TSCII, hits give low values 0.48
inactive: locus YDR226W, strain ADK1, hits give low values 0.898
